AMA1-RON2 inh – disrupts binding of P. falciparum AMA1 to RON2 | AID 720542 | Potency, µM (series often up to 58.2 µM), hits mostly inhibitors | 360,000 compounds, 0.2% hits | AlphaScreen AMA1-biotinylated RON2 peptide binding; also: nearly all actives have a fitted effect of over 45% in size
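AMA1 (3D7) with his tag at 25 nM final met compounds first, then biotinylated RON2 peptide at 25 nM; detection used donor plus acceptor beads, 10 µg/mL apiece, read by AlphaScreen after 30 min at room temperature.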
AmpC detergent – blocks E. coli AmpC beta-lactamase in detergent assay. P00811. AmpC hydrolysis of nitrocefin, absorbance 480 nm, 0.01% Triton. Potency, µM (highest dose often 114 µM), actives largely listed as inhibitors. 370,000 compounds, 0.041% hits. AID 485294; also: nearly all actives have a fitted effect of over 25% in size
Target sequence (P00811 whole entry, looked up): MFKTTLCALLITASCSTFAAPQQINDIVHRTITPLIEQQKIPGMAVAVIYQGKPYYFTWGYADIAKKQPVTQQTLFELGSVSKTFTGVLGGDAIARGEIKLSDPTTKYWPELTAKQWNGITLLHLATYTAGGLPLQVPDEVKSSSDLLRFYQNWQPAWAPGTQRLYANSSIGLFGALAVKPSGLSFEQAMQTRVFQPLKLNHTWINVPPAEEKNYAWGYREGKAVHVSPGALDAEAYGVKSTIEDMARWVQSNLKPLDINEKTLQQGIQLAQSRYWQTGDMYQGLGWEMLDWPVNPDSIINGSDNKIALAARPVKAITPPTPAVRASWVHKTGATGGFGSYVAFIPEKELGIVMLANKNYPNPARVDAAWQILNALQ
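AmpC (5.3 nM in the dispensed reagent) in 20 mM phosphate pH 7.0 with 0.01% (detergent screen) or 0.0001% Triton X-100 was preincubated with compounds for 15 min at room temperature. Nitrocefin was then added from an 800 uM solution, and hydrolysis was followed at 480 nm.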
SARS PLP yeast – inhibitors of SARS-CoV papain-like protease in yeast | S. cerevisiae expressing SARS-CoV PLpro, growth rescue | Potency, µM (top dose mostly 32.9 µM), usual class: activators | 330,000 compounds, 0.19% hits; calls by dose curve; also: nearly all actives have a fitted effect of over 55% in size
CHX counter – counter-screen for Shiga toxin inhibitors: cycloheximide protein synthesis inhibition; max response, %; 300,000 compounds, 12% hits; cell reporter, cycloheximide protein synthesis inhibition counterscreen; in the data active = max response mostly above about 13%, no sharp cut-off; inactive = mostly below about 14%; also: read at 38.3 µM for the half of the compounds with a filed dose
Shiga toxin inh – Shiga toxin inhibition | Vero cells, Shiga toxin protein synthesis inhibition reporter | inhibition, % at 38.7 µM | 290,000 compounds, 9.2% hits | AID 2315; in the data active = inhibition mostly above about 28%, no sharp cut-off; inactive = mostly below about 43%
AmpC no deterg – inhibitors of E. coli AmpC beta-lactamase without detergent | Potency, µM (highest dose often 57.1 µM), hits mostly inhibitors | AmpC nitrocefin hydrolysis, absorbance 480 nm, 0.0001% Triton | P00811 | AID 485341 | 330,000 compounds, 0.52% hits; also: nearly all actives have a fitted effect of over 20% in size
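AmpC (5.3 nM in the dispensed reagent) in 20 mM phosphate pH 7.0 with 0.01% (detergent screen) or 0.0001% Triton X-100 was preincubated with compounds for 15 min at room temperature. Nitrocefin was then added from an 800 uM solution, and hydrolysis was followed at 480 nm.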
Each line names hits and unclear results; the compound was inactive in the other large screens. The full list was thinned out, with hits kept by preference. Unless noted, calls follow the shape of the dose curve; as a rule, active = well fitted curve in the direction sought with a large enough effect; inconclusive = small, poorly fitted or top-dose-only effect, or another doubt; inactive = no such curve, though single readings can be large; an effect the other way counts as inactive or inconclusive.

O=c1c2ccccc2nc(COc2ccccc2)n1/N=C/c1ccc(O)c(O)c1	CHX counter 25, AmpC no deterg 3.5µM
Cc1ccc(-c2cnc(N)n2C)cc1C	CHX counter 30.3
Cc1cccc(CC(C)NC(=O)CCc2nnc(CCCCc3ccccc3)o2)n1 (stereo not drawn)	none
Cc1ccn2cc(-c3cccc(S(=O)(=O)N4CCCCC4)c3)nc2c1	CHX counter 20.6
O=C(COC(=O)c1cn(-c2ccccc2)nc1-c1ccc(F)cc1)Nc1ncc(Cl)cc1Cl	none
O=C(Nc1ccc(NC(=O)c2cccs2)cc1)c1cccnc1	AmpC detergent inconclusive
Cc1cc(CNC(=O)CCc2nnc(CCCc3ccccc3)o2)nn1C	CHX counter 37.2, Shiga toxin inh 33.4
ClCc1csc(-c2ccccc2Cl)n1	AmpC detergent inconclusive
COc1ccc(C2/C=C\CN(C(=O)Nc3ccccc3)CC(=O)N2Cc2ccc(F)cc2)cc1 (stereo not drawn)	none
COc1cc(C)nc(NS(=O)(=O)c2ccccc2Cl)n1	none
COc1cc(S(=O)(=O)n2ccnc2)ccc1Br	none
CCOC(=O)c1sc(=NC(=O)c2ccc(Cl)s2)n(C)c1C	CHX counter 31.1, Shiga toxin inh 58.8
Cc1ccc2nc(-c3ccc(S(=O)(=O)N4CCCCC4)cc3)cn2c1	CHX counter 25.0, Shiga toxin inh 66.2
COc1ccc(OC)c(Nc2ccc(Nc3cc(OC)ccc3OC)nn2)c1	AMA1-RON2 inh inconclusive
COc1cc(-c2noc(C)c2C(=O)NCCc2cccs2)cc(OC)c1OC	none (no result: AmpC detergent, CHX counter, Shiga toxin inh)
CC(=O)N1CCN(C(=S)c2ccc(N(C)C)cc2)CC1	none
Cc1cc(=O)[nH]c(SCC(=O)Nc2nc3c(s2)CCCC3)n1	none
CN(C)c1ccc(CC(=O)c2nc3ccccc3s2)cc1	CHX counter 66.9, Shiga toxin inh 43.7
COc1ccc(C2=N[C@H](c3ccccc3)CO2)cc1	Shiga toxin inh active (no result: AMA1-RON2 inh, AmpC detergent, SARS PLP yeast, AmpC no deterg)
Cc1ccc(S(=O)(=O)Nc2cc(=O)[nH]c(SCc3ccccc3Cl)n2)cc1	AmpC detergent inconclusive, AmpC no deterg 10µM
O=C(NC(=S)Nc1ccccc1N1CCOCC1)c1ccc(-c2cc(Cl)ccc2Cl)o1	none
COc1cc(C(=O)Oc2ccc3ccc(O)cc3c2)cc(OC)c1OC	CHX counter 21
Cn1c(=NC(=O)C(C)(C)C)sc2cccc(F)c21	Shiga toxin inh 58
Cn1c(-c2ccc(F)cc2)cnc1NCc1ccccc1	CHX counter 19.7
COc1ccc(C(CNC(=O)COc2ccccc2-c2ccccc2)N2CCOCC2)cc1 (stereo not drawn)	none
COc1ccc(C2=NN(CN3C(=O)C(=O)c4ccccc43)C(c3ccc(OC)cc3)C2)cc1 (stereo not drawn)	AmpC detergent inconclusive, CHX counter 75.8, Shiga toxin inh 131.2
CCOC(=O)c1nc2ccccc2s1	CHX counter 26.7, Shiga toxin inh 61.3
O=C(CN1CCN(c2nc(-c3ccc(Cl)cc3)cs2)CC1)NCc1ccco1	none
Fc1cc(Br)ccc1COc1ccc(-c2nnco2)cc1	CHX counter 36, Shiga toxin inh 93
O=C(COc1ccc(Cl)cc1Cl)Nc1c(-c2cccs2)nc2ccccn12	CHX counter 13
Cc1cccc(C)c1NC(=O)C(c1ccccc1)n1c(=O)c(-c2ccccc2)nc2ccccc21 (stereo not drawn)	none (no result: AmpC detergent, SARS PLP yeast, CHX counter, Shiga toxin inh, AmpC no deterg)
Cn1c(=NC(=O)c2ccccc2[N+](=O)[O-])sc2cccc(F)c21	CHX counter 63, Shiga toxin inh 162
Cc1cccc(CN2CCc3c(OCC(=O)N4CCCc5ccccc54)cccc3C2=O)c1	CHX counter 14
CC(C)Nc1nc(NC(C)C)nc(SCCOC(=O)Nc2ccc(Cl)cc2Cl)n1	CHX counter 21.5
COc1ccccc1Nc1nc(-c2c(C)nc3ncccn23)cs1	none
O=C(Nc1ncc(Cc2ccccc2)s1)C1COc2ccccc2O1 (stereo not drawn)	CHX counter 43, Shiga toxin inh 126
O=C(CCCCl)NC(=S)Nc1ccc(N2CCOCC2)cc1	CHX counter 34, Shiga toxin inh 96
CCOC(=O)CC(=O)Nc1nc2ccccc2s1	none
Cc1cc(Cl)ccc1OCC(=O)Nc1ccccc1NS(=O)(=O)c1cccs1	CHX counter 23
CCOc1ccccc1/C=N/NC(=O)c1cccc(S(=O)(=O)N(CC)CC)c1	none
CSc1nc2cc(Oc3cccc(Cl)c3Cl)c(Cl)cc2[nH]1	none
CCCCN1CC(N2CCCCC2)CS1(=O)=O (stereo not drawn)	none (no result: AmpC detergent, SARS PLP yeast, CHX counter, Shiga toxin inh, AmpC no deterg)
CCOC(=O)c1sc(=NC(=O)/C=C/c2ccccc2)n(C)c1C	AmpC detergent inconclusive, CHX counter 38.0, Shiga toxin inh 67.6
COc1ccccc1N(CC(=O)NCCSCc1cccc(Cl)c1)S(C)(=O)=O	none
O=C(COc1ccccc1Cl)NC(=S)Nc1ccc(CN2CCOCC2)cc1	none
CN(C)c1ccc(C(=S)N2CCN(c3ccc([N+](=O)[O-])cc3)CC2)cc1	none
CSc1nc(C(=O)N2CCCC(Nc3ccc(C)c(C)c3)C2)cs1 (stereo not drawn)	none
O=C(COc1ccccc1)NCCSc1ccccc1	AmpC detergent inconclusive, CHX counter 14
COc1ccccc1Nc1ccc(Nc2ccccc2OC)nn1	CHX counter 29, Shiga toxin inh 175
O=C(O)COc1ccc(/C=N/n2c(COc3ccccc3)nc3ccccc3c2=O)cc1	none
Cc1cccc(C(=O)N2CCC(=O)N([C@H](COCc3cccc(C(F)(F)F)c3)Cc3ccccc3)CC2)c1	none (no result: AmpC detergent, SARS PLP yeast, AmpC no deterg)
O=C(c1ccccc1)c1ccc2nc(-c3ccco3)c(-c3ccco3)nc2c1	AMA1-RON2 inh inconclusive, CHX counter 36, Shiga toxin inh 56, AmpC no deterg 25µM
O=C(NCc1ccco1)C(c1ccccc1)N(Cc1ccccc1)C(=O)Cn1nnc2ccccc21 (stereo not drawn)	CHX counter 18
COc1ccc(NC(C)C(=O)N2CCN(Cc3ccccc3)CC2)cc1 (stereo not drawn)	none
Cc1cc(N2CCN(C(=O)c3ccco3)CC2)n2ncc(-c3ccccc3)c2n1	AmpC detergent inconclusive, CHX counter 31, Shiga toxin inh 64
CCCCNC(=O)Nc1nc2ccc(CC)cc2s1	CHX counter 34.4, Shiga toxin inh 73.2
Cc1ccc2[nH]c3c(=O)n4c(nc3c2c1)SCC4	CHX counter 24.0
Cc1ccc(Oc2ccc(Cl)cc2N)cc1	CHX counter 37.9, Shiga toxin inh 99.7
Cc1ccc(-n2c(O)c(/C=C3/C(c4ccccc4)=Nc4ccccc43)c(=O)[nH]c2=O)cc1	CHX counter 28.8, Shiga toxin inh 63.1
